From PubChem BioAssay AID2314 (National Center for Advancing Translational Sciences (NCATS), 2010)
Screen size: about 300,000 compounds; about 37,000 (12%) were called active. The sample holds actives, similar compounds and a random draw of the others, so the mix is not that of the screen. Cut-off read from the data, not from the text of the source: active = max response mostly above about 13% (no sharp cut-off); inactive = mostly below about 14%.

Assay: Cycloheximide Counterscreen for Small Molecule Inhibitors of Shiga Toxin; note: read at 38.3 µM for the half of the compounds with a filed dose; 0% is about no effect
Details: cell reporter, cycloheximide protein synthesis inhibition counterscreen; hits give high values

SMILES | max response
COc1cc(NC(=O)C2=C(C)OCCS2)c(Cl)cc1C(=O)NCCN1CCN(C)CC1 | -6.54% (inactive)
O=C(c1cc(-c2ccc(Cl)cc2)on1)N1CCN(c2ccccc2)CC1 | 30.2% (active)
COc1ccc(NC(=O)CSc2nc3ccccc3c(=O)n2C)cc1 | -4.03% (inactive)
O=C(CC1SCCNC1=O)Nc1ccc(Cl)cc1 (configuration not stated) | 21.9% (active)
Cc1ccccc1C(CC(=O)c1cccs1)C(C#N)C#N (configuration not stated) | 58.6% (active)
CCc1ccc2nc(N(CCCN(C)C)C(=O)c3ccc4c(c3)OCCO4)sc2c1 | 1.67% (inactive)
C/C(=N\NC(=O)c1ccc(C)cc1)C1C(=O)c2ccccc2C1=O | 23.4% (active)
CCc1nccn1CCC(=O)N1CCCC(N2CCN(c3ccccc3F)CC2)C1 (configuration not stated) | 15.2% (inactive)
COc1ccc(-n2cnnc2SCC(=O)Nc2cccc([N+](=O)[O-])c2)cc1 | -4.87% (inactive)
CCC(C(=O)OC)n1cnc2scc(-c3ccc(C)cc3)c2c1=O (configuration not stated) | 0.506% (inactive)
CCCc1nc(NCc2ccc3c(c2)OCO3)c2nnn(Cc3ccccc3Cl)c2n1 | -2.15% (inactive)
O=C1Nc2cc(C(=O)N3CCN(c4ccc(F)cc4)CC3)ccc2NC1CSCc1cccc(F)c1 (configuration not stated) | 2.89% (inactive)
Cc1ccc(NC(=O)NC(=O)c2ccccc2)cc1F | 25.9% (active)
CNC(=O)c1cccc2nc3ccccc3nc12 | 1.67% (inactive)
CCOC(=O)c1ccccc1NC(=O)CC1Nc2ccccc2NC1=O (configuration not stated) | -6.08% (inactive)
O=C(O)c1cccc(S(=O)(=O)Nc2ccc(O)cc2Sc2nc3ccccc3s2)c1 | 4.69% (inactive)
COc1ccc(CCNC(=O)C(=O)Nc2ccc3nc4n(c(=O)c3c2)CCCCC4)cc1OC | -0.998% (inactive)
Cc1c(C(N)=O)sc2ncn(CCOc3ccccc3)c(=O)c12 | 17.6% (active)
Cc1ccc(S(=O)(=O)NCC2CCC(C(=O)N3CCOCC3)CC2)cc1 (configuration not stated) | 3.28% (inactive)
O=C(NCC(=O)N1CCN(c2ccccc2O)CC1)c1ccc2ccccc2c1 | 1.36% (inactive)
O=C(Oc1cccc(NC2=NS(=O)(=O)c3ccccc32)c1)c1ccncc1 | -1.79% (inactive)
CCCn1nnnc1NCc1ccc(OC)cc1 | -1.31% (inactive)
CCn1c(CNc2ccc(OC)cc2)nnc1SCC(=O)c1ccc(OC)cc1 | 25.8% (active)
CCOC(=O)Cn1c(=O)n(Cc2ccc(OC)cc2)c(=O)c2cccnc21 | -5.57% (inactive)
COc1ccc(CCNC(=O)CSc2nnc(CNC(=O)c3cccs3)o2)cc1OC | -3.82% (inactive)

SMILES | max response
CCOc1cccc(NC(=O)Cn2nc(-c3ccc4c(c3)OCCO4)ccc2=O)c1 | -1.26% (inactive)
Cc1noc(C)c1CSc1nc2cc(S(=O)(=O)N3CCOCC3)ccc2o1 | -1.38% (inactive)
COc1cc(/C=N/NC(=O)c2cccnc2)ccc1OC(=O)c1cccc(Br)c1 | -6.4% (inactive)
CN(C)C(=O)Cn1c(=O)n(S(=O)(=O)c2ccccc2)c2ccccc21 | -2.7% (inactive)
COc1ccc(N2C(=O)C3C(C2=O)C(C(=O)c2ccccc2)N2CCCC32)cc1 (configuration not stated) | 2.35% (inactive)
O=C(CNC(=O)c1ccccc1)NCC(=O)OCC(=O)c1ccccc1 | -5.87% (inactive)
CCOc1cc(C)ccc1OCc1nnc(SCC(=O)Nc2cccc(C(=O)O)c2)n1-c1ccccc1 | 3.69% (inactive)
Brc1ccc(C2=NCCC(c3ccccc3)O2)cc1 (configuration not stated) | 6.52% (inactive)
C=CCn1c(=S)[nH]c2scc(-c3ccco3)c2c1=O | -1.66% (inactive)
COc1nnc(-c2ccc(C)c(S(=O)(=O)N(C)C)c2)c2ccccc12 | 0.699% (inactive)
O=C(Nc1cccc(CCc2ccccn2)c1)c1ccc(Cl)cc1 | 11% (inactive)
O=C(O)/C=C/c1cn(Cc2ccccc2)nc1-c1cccs1 | 0.958% (inactive)
CC(=O)n1c(C=Nc2ccccc2)c(O)c2ccccc21 | 33.7% (active)
COc1ccc(/C=N/S(=O)(=O)c2ccccc2)cc1OC | -3.6% (inactive)
Cc1cccc(NS(=O)(=O)c2ccc(C)c(C(N)=O)c2)c1 | -1.67% (inactive)
O=C1N=C(N2CCCC2)S/C1=C\c1cccc(Br)c1 | 20.2% (active)
COc1ccc(N(CC(=O)N2CCOCC2)S(=O)(=O)c2ccccc2)cc1Cl | -0.709% (inactive)
CCn1cc(C(=O)Nc2cc(C)ccc2C)c(=O)c2ccc(C)nc21 | 7.8% (inactive)
Cc1ccc(-c2ccc(/C=C(\C#N)C(N)=S)o2)c([N+](=O)[O-])c1 | 16% (active)
COC(=O)c1ccc(NC(=O)C(C)N2C(=O)c3ccccc3C2=O)cc1 (configuration not stated) | -1.97% (inactive)
COc1ccc(Nc2ncnc3sc(C)cc23)cc1 | 41% (active)
Cc1nn(CC(=O)NCCc2ccccc2)c(=O)c2cc3occc3n12 | -3.95% (inactive)
COC(C(=O)Nc1ccc(C(C)=O)cc1)c1ccccc1 (configuration not stated) | -2.94% (inactive)
Cc1ccc(S(=O)(=O)N(Cc2ccc(Cl)cc2)c2ccccc2C(=O)NCc2cccnc2)cc1 | 7.18% (inactive)
CCCCCCCCC(=O)NCCOc1ccccc1 | -1.44% (inactive)

SMILES | max response
CNC(=O)/C(=C\C=C\c1ccccc1)NC(=O)c1ccc([N+](=O)[O-])cc1 | -1.68% (inactive)
COCCn1c(SCC(=O)Nc2cc(OC)ccc2OC)nc2c(c1=O)SC(C)C2 (configuration not stated) | -1.66% (inactive)
O=C(Nc1cccc(F)c1)NC1CCCc2ccccc21 (configuration not stated) | -2.71% (inactive)
CC(C)Cn1cnc2c1c(=O)n(CC(=O)NN)c(=O)n2Cc1ccccc1 | 0.845% (inactive)
CCN(CC)c1ccc2cc(C(N)=O)/c(=N\NC(=O)c3ccncc3)oc2c1 | 5.35% (inactive)
Cc1cccc2c1N(CCOc1ccccc1)C(=O)C2=O | 8.28% (inactive)
C=CCOc1ccc(/C=C2\SC(=S)N(CCC(=O)O)C2=O)cc1 | -2.97% (inactive)
Cc1cc(C)c(C#N)c(Nc2cccc(Br)c2)n1 | 0.576% (inactive)
Cc1nc(Cl)c(C#N)c2c1CCCC2 | 4.78% (inactive)
CC(=O)n1cc([C@@H]2C=C(C(=O)N3CCN(Cc4ccc5c(c4)OCO5)CC3)O[C@H](OCc3ccc(CO)cc3)C2)c2ccccc21 | 0.854% (inactive)
CCOC(=O)Cc1csc(NC(=O)Nc2ccccc2)n1 | 21.8% (active)
CCOC(=O)c1cc(S(=O)(=O)NCCc2ccc(OC)c(OC)c2)cn1C | -2.67% (inactive)
O=C(COc1ccc(-c2ccccc2)cc1)NN=C1CCCC1 | -1.28% (inactive)
COc1cc(C2OC(c3cc(OC)c(OC)c(OC)c3)C(C)C2C)cc(OC)c1OC (configuration not stated) | 8.36% (inactive)
Cc1cccc(C)c1NC(=O)CSc1nc2c([nH]1)c(=O)n(C)c(=O)n2C | -6.42% (inactive)
Cc1ccc(S(=O)(=O)N(CC(=O)NN=C2CCN(C)CC2)c2ccc(F)cc2)cc1 | -0.935% (inactive)
CCOC(=O)Cc1csc(NC(=O)COc2ccc3c(C)cc(=O)oc3c2)n1 | 5.78% (inactive)
CCN(C(=O)COC(=O)/C=C/c1nc2ccccc2s1)C1CCS(=O)(=O)C1 (configuration not stated) | -3.69% (inactive)
COc1ccc(-c2cc(C(=O)N3CCN(c4ccc(F)cc4)CC3)no2)cc1 | -1.58% (inactive)
CC(NC(=O)c1cccc2ccccc12)c1ccc2c(c1)CCCC2 (configuration not stated) | -1.47% (inactive)
CCOC(=O)N1CCC(N2Cc3cccc(C(=O)Nc4ccc(S(=O)(=O)N(CC)CC)cc4)c3C2=O)CC1 | -7.45% (inactive)
CC(=O)c1c(C)n(-c2ccc(C)cc2)c2ccc(O)cc12 | -2.22% (inactive)
C/C(=N/Nc1ccc(Cl)cc1)c1cnnc(-c2ccccc2)n1 | -2.47% (inactive)
N#CC1=C(N)Oc2c(c(=O)oc3ccccc23)C1c1ccccc1OC(=O)c1cccs1 (configuration not stated) | 1.47% (inactive)
O=C(Nc1ccc(-n2cccn2)cc1)C1CCN(Cc2ccsc2)CC1 | 1.46% (inactive)

SMILES | max response
O=C(c1cc(-c2ccccc2O)on1)N1CCCC1 | 35% (active)
CN(C(=O)c1ccccc1)c1nccnc1C#N | -1.74% (inactive)
Cc1cc2cc3c(N)[nH]nc3nc2cc1C | 20.7% (active)
CC(C)CNS(=O)(=O)c1ccc(C(=O)Nc2ccc3c(c2)OCO3)cc1 | -0.729% (inactive)
O=C(Cc1ccc(Cl)c(Cl)c1)Nc1ccc(SC(F)F)cc1 | 32.1% (active)
COc1ccc(-n2c(O)c(C(C)=Nc3ccc4c(c3)CCC4)c(=O)[nH]c2=O)cc1 | -1.73% (inactive)
Cc1ccc(S(=O)(=O)NC2CCCCCC2)cc1C(N)=O | -1.91% (inactive)
Cc1cccc(CSc2nnc(C)c(=O)n2N)c1 | -1.39% (inactive)
O=C(c1cc2cc(Br)cc(Br)c2oc1=O)N1CCOCC1 | 0.493% (inactive)
CSCc1nnc(NC(=O)c2ccc(S(=O)(=O)N3CCCCC3C)cc2)o1 (configuration not stated) | -2.84% (inactive)
COc1cc(CNCc2ccc(OC)c3ccccc23)cc(OC)c1OC | -1.1% (inactive)
Cc1ccccc1OCC(=O)NCC(=O)OCC(=O)c1ccc2ccccc2c1 | 1.31% (inactive)
COc1cc(/C=N\Nc2nc(-c3cccs3)c(NC(C)=O)s2)ccc1O | 17.1% (active)
C=CCSc1nnc(NC(=O)c2ccc(NC(C)=O)cc2)s1 | 14.5% (active)
COc1cc(OC)cc(C(=O)N[C@H](C(=O)OCC(=O)NC(C)c2ccccc2)C(C)C)c1 (some centres not stated) | 6.33% (inactive)
COc1cc(CNC2CCCC2)c(Br)cc1OCc1ccccc1 | 7.1% (inactive)
COc1cccc(NC(=O)Cn2cnc3sc(C)c(S(=O)(=O)N4CCN(C)CC4)c3c2=O)c1 | -1.26% (inactive)
Cc1ccc(COc2ccc(/C=N/NC(=O)CN3CCCCC3)cc2)cc1 | 32.7% (active)
O=C(N/N=C/c1cccc(OC(=O)c2ccc([N+](=O)[O-])cc2)c1)c1cccnc1 | -7.61% (inactive)
O=C(O)c1ccc(S(=O)(=O)N2CCC(Cc3ccccc3)CC2)cc1 | -8.01% (inactive)
C/C(=N\NC(=O)c1ccccc1F)c1ccccn1 | 31.8% (active)
O=C(NNC(=S)NC(=O)c1cn(-c2ccccc2)nc1-c1ccccc1)c1ccncc1 | 2.78% (inactive)
